A selection: hits, their analogues and other compounds. The true share with any hit is near 6.6%.
Spn DPM-DC inh – S. pneumoniae DPM-DC inhibitors, primary screen, biochemical, PK/LDH-coupled NADH fluorescence | diphosphomevalonate decarboxylase (Streptococcus pneumoniae D39) | purified DPM-DC | calls only at 10 µM | actives 0.49% (n = 65,000) | AID 556, 2006;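 active = the 320 compounds with the highest percent inhibition in the single-dose primary screen, excluding strongly autofluorescent ones, cut at about 32% in these data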;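 also: kinetic rate of NADH fluorescence loss reporting ADP formed by the decarboxylase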
Spn MK inh – S. pneumoniae MK inhibitors, primary screen, biochemical, PK/LDH-coupled NADH absorbance; actives 0.48% (n = 65,000); AID 555, 2006; mevalonate kinase [Streptococcus pneumoniae D39]; purified MK, PK/LDH-coupled NADH absorbance 340 nm; inhibition, % at 10 µM;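 active = ranked among the strongest by inhibition in the single 10 µM screen, a fixed top-ranked set picked for dose follow-up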
NADH enzymes – inhibitors of PK/LDH coupling enzymes, profiling panel, artefact control, biochemical, MLSMR library | coupled PK/LDH NADH assays, four targets | IC50, µM (series often up to 10 µM) | actives 0.02% (n = 65,000) | AID 774, 2007;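 active = single-dose screening hits from any of four coupled enzyme assays that gave an IC50 when retested across doses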;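 also: the DPM-DC format reads NADH fluorescence rather than 340 nm absorbance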
PMK inhibit – S. pneumoniae PMK inhibitors, primary screen, biochemical, mevalonate pathway, pilot trial included; phosphomevalonate kinase (Streptococcus pneumoniae D39); purified PMK, PK/LDH-coupled NADH absorbance 340 nm; inhibition, % at 10 µM; actives 0.49% (n = 65,000); AID 539, 2006;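 active = top-ranked compounds by inhibition in the single 10 µM screen, taking a fixed number of the strongest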
Fluor 339 460 – intrinsic fluorescence of library compounds, ex339/em460 – biochemical, MLSMR library, data from DPM-DC assay, artefact control, profiling panel; compound autofluorescence, ex339/em460 nm, NADH buffer; stronger effect = higher value; 1 = no-compound wells, NADH background; fluorescence fold increase at 10 µM; actives 5.5% (n = 65,000);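 active = at 10 µM, mean starting fluorescence two-fold or more over control wells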;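 also: signal is the first read of a kinetic run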
Numbers stand for hits; i = inactive; nt = not tested or not shown; + = active, no number.

SMILES	Spn DPM-DC inh	Spn MK inh	NADH enzymes	PMK inhibit	Fluor 339 460
Cc1cccc(NC(=O)c2cnc3sccn3c2=O)c1	i	i	i	i	i
COc1ccc(C2CC(c3cccc(C)c3)n3nc(N)nc3N2)cc1 (stereo unspecified)	+	i	i	i	i
CCN(CC)c1ccc(-c2nn3c(-c4ccccc4OC)nnc3s2)cc1	nt	i	i	i	3.6
CCOC(=O)N1CCN(c2c(-c3ccc(C)cc3)c(=O)c2=O)CC1	i	i	i	i	i
CCC(=O)c1cc2c(cc1NC(=O)c1ccc(C)cc1)OCCO2	nt	i	i	i	3.1
O=c1c2c(nc3n1CCCCC3)-c1ccccc1CC21CCCC1	i	i	i	i	i
CCCc1nc(-c2cc3ccc(C)cc3[nH]c2=O)no1	nt	i	i	i	2.2
N#Cc1cc2c(nc1SCc1nc3ccccc3[nH]1)CCC2	i	i	i	i	2.1
CS(=O)CSc1nc2c(cc1C#N)CCCC2 (stereo unspecified)	i	i	i	i	i
O=C(O)CSCC(=O)NCc1ccccc1	i	i	i	i	i
CC(C)N1C(=O)CCC1C(=O)NCc1ccccc1Cl (stereo unspecified)	i	i	i	i	i
CCOc1ccccc1NC(=O)c1ccccc1-c1nc(-c2ccccc2OC)no1	i	i	i	i	i
Cc1ccccc1-n1c(SCc2c(C)noc2C)nnc1-c1c[nH]c2ccccc12	i	i	i	i	i
CCC(=O)Nc1cc2c(cc1C(C)=O)OCCO2	i	i	i	i	i
CCOC(=O)c1cc(=O)n2[nH]c(-c3ccc(C)cc3)cc2n1	nt	i	i	i	3.9
Cc1nn(-c2ccccc2)c2sc(C(=O)OCc3nnc(-c4ccccc4)o3)cc12	i	i	i	i	i
O=c1c2c3nc4ccccc4nc3n(/N=C/c3ccco3)c2ncn1CCC1=CCCCC1	i	i	i	i	i
COc1ccc(-c2ccc(-c3nnc(-c4ccncc4)o3)cc2)cc1	+	i	i	i	2.4
N#Cc1nc(-c2cccs2)oc1N1CCOCC1	nt	i	i	i	2.3
C/C=C(\C)CN1CCN(c2ccccc2F)CC1	i	51	i	i	i
CCN1C(=O)N(C)C(N(O)C(=O)NC)C1(C)C (stereo unspecified)	i	i	i	i	i
COc1ccc(Oc2coc3cc(OC(=O)N4CCOCC4)ccc3c2=O)cc1	i	i	i	i	i
COc1ccc2cc3cc(C(=O)N4CCN(Cc5ccc6c(c5)OCO6)CC4)oc3nc2c1	nt	i	i	i	5.03
COc1ccccc1-c1nnc(NC(=O)c2ccc(S(=O)(=O)N(C)C)cc2)o1	i	i	i	i	i
Cc1sc2nc3ccc(N4CCCCC4)nn3c(=O)c2c1C	i	i	i	i	2.44
SMILES	Spn DPM-DC inh	Spn MK inh	NADH enzymes	PMK inhibit	Fluor 339 460
COc1cccc(-c2nc(C(N)=O)c3[nH]c(=O)n(-c4ccccc4)c3n2)c1OC	i	i	i	i	i
COc1ccc2cc(C(=O)NCc3ccco3)c(=Nc3ccc(C(=O)O)cc3)oc2c1	i	i	i	i	i
COc1ccc(-c2nc(NC(=O)CSc3nnc(C)s3)ns2)cc1	i	i	i	i	2.78
CCN1C(=O)/C(=C2/Sc3ccc(OC)cc3N2C)SC1=Nc1ccc(C(C)=O)cc1	i	i	i	25.0	i
CCc1nc(Nc2ccncc2)c2oc3ccccc3c2n1	i	i	i	i	2
Cn1c(=O)c2c(-c3ccccc3)n(C3CCCCC3)cc2n(C)c1=O	i	i	i	31	i
N#Cc1cc2c(=O)n3ccccc3nc2n(Cc2cccnc2)c1=N	i	i	i	i	i
Cc1ccccc1NC(=O)CN(C)S(=O)(=O)c1cccc2cccnc12	i	i	i	i	i
CCN(CC)c1ccc(NC(=O)CN2CCN(c3ccccc3F)CC2)cc1	i	i	i	i	i
COc1c2ccoc2nc2c(OC)c(OCC(O)C(C)(C)O)ccc12 (stereo unspecified)	nt	i	i	i	2.5
COc1ccc(Cn2c(C)nc3c(c2=O)c2nc4ccccc4nc2n3Cc2ccco2)cc1	i	i	i	i	i
CCOCCCn1c(=S)[nH]c2cc(C(=O)N3CCOCC3)ccc2c1=O	i	i	i	i	i
CC1Cc2nc(SCC(=O)Nc3ccc4c(c3)OCO4)n(CCc3ccccc3)c(=O)c2S1 (stereo unspecified)	+	i	i	i	i
CS(=O)(=O)N(CC(=O)N1CCN(Cc2ccccc2)CC1)C1CCCCC1	i	i	i	i	i
N#Cc1nc(-c2ccc(Cl)cc2)oc1NCc1ccco1	nt	i	i	i	2.1
Cc1cccn2c(=O)c3cc(C(=O)NCC4CCCO4)c(=N)n(Cc4cccnc4)c3nc12 (stereo unspecified)	nt	i	i	i	3.7
O=C(O)c1ccc2cccc(Cl)c2c1O	i	i	i	i	2.5
Cc1cccc(-n2c(N)cc(=O)[nH]c2=S)c1	i	i	i	i	i
Cc1ccc(-c2nc(C#N)c(NCCN3CCCCC3)o2)cc1	nt	i	i	i	2.1
CCOC(=O)Cc1c(C)nc2cc(-c3ccc(Cl)cc3)[nH]n2c1=O	i	i	i	i	i
O=C(c1n[nH]c2c1CCCC2)n1ccnc1	i	i	i	i	i
CCCc1cc2c(=O)c(-c3ccccn3)c(C)oc2cc1O	nt	i	i	i	2.1
CCCOc1ccc2c3c(c(=O)oc2c1)CCCC3	nt	i	i	i	3.8
CC(C)OC(=O)CC(=O)CSc1nc2c(cc1C#N)CCC2	nt	i	i	i	3.7
CCCOC(=O)C1=C(C)NC2=C(C(=O)CC(C)(C)C2)C1c1ccc(N(C)C)cc1 (stereo unspecified)	i	i	i	i	i
SMILES	Spn DPM-DC inh	Spn MK inh	NADH enzymes	PMK inhibit	Fluor 339 460
COC(=O)c1ccc2c(c1)N(Cc1nc(-c3ccc(Cl)cc3)oc1C)C(=O)C1CCCN21 (stereo unspecified)	i	i	i	i	3.74
CCOC(=O)N1CCN(S(=O)(=O)c2ccc(C(=O)Nc3nc4c(s3)CC(C)CC4)cc2)CC1 (stereo unspecified)	nt	i	i	i	4.6
COc1cccc2[nH]c3c(N4CCC(C(N)=O)CC4)ncnc3c12	nt	i	i	i	3.7
COc1ccc(-c2nc(C#N)c(NCC3CCCO3)o2)cc1 (stereo unspecified)	nt	i	i	i	2.3
COc1ccc(-c2cc(C(F)(F)F)n3nc(C(=O)N4CCCC4)cc3n2)cc1	nt	i	i	i	2.2
COCCn1c(-c2ccc(-c3ccccc3Cl)o2)nc2c1c(=O)[nH]c(=O)n2CC(C)C	nt	i	i	i	2.1
CCOc1cc2[nH]c(=O)n(Cc3cccc(OC)c3)c(=O)c2cc1OCC	i	i	i	i	2

Assay outcomes as filed in PubChem.
